Screening data as filed in PubChem.
PAFAH1B2 FP inh = PAFAH1B2 (human) inhibition; P68402; recombinant PAFAH1B2, FP-rhodamine activity probe, fluorescence polarization; inhibition, % at 3.39 µM; hit rate 1.2% among 340,000; AID 492953;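 active = inhibition above the mean of all tested compounds plus 3 SD, cut at about 24% in these data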
Target sequence (P68402 whole entry, looked up): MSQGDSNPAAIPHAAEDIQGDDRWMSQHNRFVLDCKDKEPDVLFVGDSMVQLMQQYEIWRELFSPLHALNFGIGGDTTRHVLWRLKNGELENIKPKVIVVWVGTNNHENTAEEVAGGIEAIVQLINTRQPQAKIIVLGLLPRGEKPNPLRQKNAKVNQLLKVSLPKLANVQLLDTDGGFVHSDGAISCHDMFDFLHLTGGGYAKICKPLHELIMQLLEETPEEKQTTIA
pPAFAH FP inh = pPAFAH (human) enzyme inhibition; Q13093; recombinant pPAFAH, FP-rhodamine probe fluorescence polarization; inhibition, % at 3.39 µM; hit rate 1.5% among 330,000;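 active = inhibition above the mean inhibition across the screen plus 3 SD, cut at about 25% in these data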;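 also: inhibitors block binding of the rhodamine activity-based probe so polarization drops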
DSG3 Ab inh = human desmoglein-3 autoantibody binding inhibition | P32926 | DSG3-coupled beads, scFv-anti-DSG3-GFP binding, flow cytometry; hits give low values | binding (percent of control), % at 10 µM | hit rate 0.48% among 310,000 | AID 588358;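 active = binding more than 3 SD below its plate's average and above zero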;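 also: hits lower antibody fragment binding to DSG3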
PfM18AAP inh-1 = PfM18AAP enzyme inhibition; AID 1822; recombinant PfM18AAP, H-Glu-NHMec fluorogenic cleavage; hit rate 1.2% among 290,000; inhibition, % at 7.35 µM;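 active = inhibition above the campaign mean inhibition over all tested compounds plus 3 SD, cut at about 28% in these data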
PAFAH2 FP inh = inhibitors of human PAFAH2 | inhibition, % at 3.39 µM | hit rate 0.99% among 340,000 | AID 492956 | Q99487 | recombinant PAFAH2, FP-rhodamine activity probe, fluorescence polarization;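 active = inhibition above the mean over all tested compounds plus 3 SD, cut at about 30% in these data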;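 also: inhibitors block probe labeling of enzyme so polarization drops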
PAFAH1B3 inh = blocks human PAF acetylhydrolase 1B catalytic subunit 3; inhibition, % at 3.39 µM; AID 492972; recombinant PAFAH1B3, FP-rhodamine probe, fluorescence polarization; hit rate 0.28% among 340,000; Q15102;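 active = inhibition above the screen-wide average of all tested compounds plus 3 SD, cut at about 25% in these data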
Target sequence (Q15102 whole entry, looked up): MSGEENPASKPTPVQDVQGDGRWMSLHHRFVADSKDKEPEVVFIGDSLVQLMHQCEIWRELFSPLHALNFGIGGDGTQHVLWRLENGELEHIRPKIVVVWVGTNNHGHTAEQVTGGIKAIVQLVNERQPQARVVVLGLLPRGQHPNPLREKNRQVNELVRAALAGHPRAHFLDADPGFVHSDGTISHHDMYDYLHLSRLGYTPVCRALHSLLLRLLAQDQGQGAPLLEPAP
PfM18AAP inh-2 = PfM18AAP inhibition, confirmation; shares compounds with PfM18AAP inh-1; recombinant PfM18AAP, H-Glu-NHMec fluorogenic cleavage; inhibition, % at 7.35 µM; hit rate 28% among 2,400;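 active = mean inhibition over replicate wells above the hit cutoff set for the earlier primary screen, cut at about 29% in these data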
CTSL1 confirm = Cathepsin L (human) inhibition, confirmation; shares compounds with PfM18AAP inh-1; 2,400 tested, under 10 active; purified cathepsin L1, Z-Leu-Arg-MCA fluorescence; inhibition, % at 5.96 µM;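 active = average inhibition across replicates above the hit cutoff set in the earlier primary screen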
Each line names hits and unclear results; the compound was inactive in the other large screens (follow-up assays come after a bar, where shown). A selection: hits, their analogues and other compounds. The true share with any hit is near 3.8%.

O=C(Nn1cnnc1)c1ccccc1CCc1ccccc1	PfM18AAP inh-1 42.2 | PfM18AAP inh-2 34.9 | CTSL1 confirm inactive
CCOC(=O)c1[nH]c(C)c(CN(C(C)=O)c2ccc(OCC)cc2)c1C	none
O=C1CSC(=S)N1c1cccc(Cl)c1	none
COC(=O)c1c(NC(=O)/C=C/C(=O)O)sc(C)c1-c1ccc(C(C)C)cc1	none
O=C(/C=C/c1ccc(O)c(O)c1)c1ccccc1O	PfM18AAP inh-1 72 | PfM18AAP inh-2 61 | CTSL1 confirm inactive
O=C(CCC(C(=O)c1ccccc1)c1ccccc1)c1ccccc1 (configuration not stated)	none (no result: PAFAH1B2 FP inh, pPAFAH FP inh, PfM18AAP inh-1, PAFAH2 FP inh, PAFAH1B3 inh)
Cc1cnc(C(=O)OCC(=O)Nc2ccc(C)c(S(=O)(=O)N3CCCCC3)c2)cn1	none
Cc1nc(SCc2ccc(O)c([N+](=O)[O-])c2)c([N+](=O)[O-])[nH]1	PfM18AAP inh-1 47.5 | PfM18AAP inh-2 inactive | CTSL1 confirm inactive
Cc1ccc(NC=C(S(=O)(=O)c2ccccc2)S(=O)(=O)c2ccccc2)c(C)c1	none
COc1ccc(-c2n[nH]c(=S)n2Cc2ccccc2)cc1	none
O=C(COc1ccc2ccccc2c1Br)Nn1cnnc1	PfM18AAP inh-1 56 | PfM18AAP inh-2 37 | CTSL1 confirm inactive
O=C(NCc1ccccn1)c1ccc2c(c1)N(Cc1ccccc1)CCS2	none
O=C1CSC(=S)N1/N=C/c1c(F)cccc1F	PfM18AAP inh-1 37 (no result: DSG3 Ab inh) | PfM18AAP inh-2 inactive | CTSL1 confirm inactive
COc1cccc(/C=N/N2C(=O)CSC2=S)c1O	PfM18AAP inh-1 32 | PfM18AAP inh-2 inactive | CTSL1 confirm inactive
O=c1c2ccccc2n2c(=S)[nH]nc2n1-c1ccccc1	PfM18AAP inh-1 45 | PfM18AAP inh-2 inactive | CTSL1 confirm inactive
Cc1ccc(OCC(=O)Nn2cnnc2)c(Br)c1	PfM18AAP inh-1 66 | PfM18AAP inh-2 57 | CTSL1 confirm inactive
Oc1c(C(c2ccccc2)N2CCc3ccccc3C2)sc2ncnn12 (configuration not stated)	PfM18AAP inh-1 58 | PfM18AAP inh-2 inactive | CTSL1 confirm inactive
Cc1cc(SCC(=O)OCC(=O)N2CCN(C(=O)c3ccco3)CC2)c(C)cc1Br	none
N#CCCN(C(=O)COC(=O)c1cc2ccccc2oc1=O)c1ccccc1	none (no result: PfM18AAP inh-1)
O=C1/C(=C/c2ccc(O)c(O)c2)SC(=S)N1Nc1ccccc1	PfM18AAP inh-1 58.1 (no result: pPAFAH FP inh) | PfM18AAP inh-2 30.9 | CTSL1 confirm inactive
Cc1ccc(C)c(S(=O)(=O)NNC(=O)c2sc(NS(=O)(=O)c3ccccc3)nc2C)c1	PfM18AAP inh-1 36.1 | PfM18AAP inh-2 inactive | CTSL1 confirm inactive
N#CC1=C(N)NC(=S)C(C(N)=O)C1c1ccc([N+](=O)[O-])cc1 (configuration not stated)	PfM18AAP inh-1 48 (no result: DSG3 Ab inh) | PfM18AAP inh-2 35 | CTSL1 confirm inactive
Fc1ccc(CNc2ccc(CNc3ncn[nH]3)cc2)cc1	PfM18AAP inh-1 32.0 (no result: pPAFAH FP inh) | PfM18AAP inh-2 inactive | CTSL1 confirm inactive
CN(C)CCCNc1ncnc2c1c(-c1ccccc1)cn2-c1ccccc1	none
O=C(Cc1ccc([N+](=O)[O-])cc1)c1c(O)cc(O)cc1O	PfM18AAP inh-1 44 | PfM18AAP inh-2 inactive | CTSL1 confirm inactive
CC(C(=O)OCC(=O)c1ccc([N+](=O)[O-])cc1)N1C(=O)C2C3CCC(C3)C2C1=O (configuration not stated)	PfM18AAP inh-1 41 | PfM18AAP inh-2 inactive | CTSL1 confirm inactive
O=[N+]([O-])c1ccc(Nc2ccc(Cl)cc2)nc1	none (no result: PAFAH1B2 FP inh, DSG3 Ab inh, PAFAH2 FP inh, PAFAH1B3 inh)
Cc1cccc2sc(NNC(=O)c3ccc4c(c3)OCCO4)nc12	PfM18AAP inh-1 34 | PfM18AAP inh-2 inactive | CTSL1 confirm inactive
COc1ccc(N2C[C@H](Cc3ccccc3)[C@@H](CC(=O)Nc3ccccc3)C2=O)cc1	none (no result: PAFAH1B2 FP inh, pPAFAH FP inh, PfM18AAP inh-1, PAFAH2 FP inh, PAFAH1B3 inh)
COc1ccc(CNC(=O)COC(=O)/C=C/c2ccc(Cl)cc2)cc1	none
